# Assay outcomes: PubChem, Sanford-Burnham Center for Chemical Genomics
# Mdm2 MdmX PPI = inhibitors of human Mdm2/MdmX interaction; O15151+Q00987; SaOS-2 split-luciferase Mdm2/MdmX complementation, luminescence; inhibition, % at 8 µM; 330,000 tested, 3% active; AID 485346;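 active means inhibition of at least 50% at 8 µM in the primary screen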
# TIM10 inh = inhibits growth of TIM10 yeast strain; inhibition, % at 10 µM; AID 463195; S. cerevisiae TIM10 strain growth, BacTiter-Glo luminescence, 24 h; 330,000 tested, 1.4% active;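 active means inhibition of 40% or more at the single tested concentration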;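 further: wild-type TIM10 isogenic control strain grown at permissive 25 °C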
# tim10-1 inh = tim10-1 yeast growth inhibition | S. cerevisiae tim10-1 ts strain growth, BacTiter-Glo, 24 h | inhibition, % at 20 µM | 330,000 tested, 2.2% active | AID 463190;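 active means inhibition of at least 40%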;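 further: mutant grown at 25 °C; 0% = DMSO wells with yeast and 100% = wells holding no yeast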
# MPTP block = blocks calcium-induced mitochondrial swelling; inhibition, % at 10 µM; 360,000 tested, 1.4% active; isolated mouse mitochondria, Ca2+ swelling absorbance, 30 min; AID 602449;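 active means inhibition of 50% or more, scaled per plate between neutral and stimulator controls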;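 further: 0% = DMSO wells given calcium and 100% = 1 mM EGTA wells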
# tim23-1 inh = inhibits growth of tim23-1 mutant yeast. inhibition, % at 20 µM. 330,000 tested, 1.3% active. S. cerevisiae tim23-1 growth, BacTiter-Glo luminescence, 24 h;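 active means growth inhibition of the mutant yeast at or above 50%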;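 further: temperature-sensitive mutant grown at 25 °C; plate controls were DMSO-treated mutant yeast for no effect and medium wells lacking yeast for full effect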
# Rh123 counter = Rhodamine 123 counter-screen of mitochondrial pore hits; shares compounds with MPTP block; isolated mitochondria, membrane potential, Rhodamine 123 fluorescence; inhibition, % at 10 µM; 5,000 tested, 78% active; AID 624504; in the data active means inhibition above about 22%;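 further: 0% = DMSO vehicle and 100% = positive control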
# MPTP abs DR = MPTP inhibition, dose response swelling confirmation | 780 tested, 58% active | AID 651561 | shares compounds with MPTP block | isolated mitochondria swelling, absorbance | IC50, µM; in the data active means IC50 below about 20 µM
# MPTP counter DR = MPTP inhibitor counter-screen activity, dose response. shares compounds with MPTP block. isolated mitochondria counterscreen, fluorescence read-out. IC50, µM. 780 tested, 49% active; in the data active means IC50 below about 80 µM
# Active calls of the source: *; i = inactive; / = no result shown. In the library only some 6.3% were active in any assay of this set; here they are far more common.
SMILES,Mdm2 MdmX PPI,TIM10 inh,tim10-1 inh,MPTP block,tim23-1 inh,Rh123 counter,others
CCN(CC)S(=O)(=O)c1ccc(Cl)c(C(=O)Nc2ccc(Cl)cc2[N+](=O)[O-])c1,44.4,13.0,23.4,91.0*,22.9,91.7*,
CN1CCN(c2ccc(Cl)cc2NC(=O)/C=C/c2cccc(F)c2)CC1,25.7,-0.9,10.3,73.9*,15.1,-23.3,MPTP abs DR=6.75*;MPTP counter DR=>80
CCN1CCc2c(sc(NC(=O)Nc3ccc(Cl)c(Cl)c3)c2C(N)=O)C1,/,/,/,55.2*,/,51.3*,
COCCN(Cc1ccc(C)cc1)C(=O)[C@H]1O[C@@H](n2ccc(=O)[nH]c2=O)[C@H](O)[C@@H]1O,/,/,/,-2.5,/,/,
O=C1CCCCCCC(=O)[C@H](O)C[C@H](c2ccccc2)O1,/,/,/,0.5,/,/,
c1cncc(-c2noc(-c3cccc4ccccc34)n2)c1,-127.8,23.2,30.8,1.3,16.4,/,
S=C(NCc1ccc2c(c1)OCO2)NC1CCN(Cc2ccccc2)CC1,15.2,-18.6,-11.9,74.2*,-3.7,4.5,MPTP abs DR=10.9*;MPTP counter DR=53.7*
CC(C)NC(=O)C1(C)CN(S(C)(=O)=O)CC(=O)N1CC(F)(F)F (configuration not stated),/,/,/,-1.3,/,/,
CC(C)(C)c1ccc(-c2nnc3sc(-c4ccncc4)nn23)cc1,5.9,22.4,34.6,-1.3,36.7,/,
Cn1cc(CN2CCN(c3ccccc3)CC2)c2ccccc21,6.9,14.9,22.0,60.9*,9.6,-10.2,MPTP abs DR=i;MPTP counter DR=>80
CCCCNC(=O)C1(C)CCN1C(=O)c1cccc2c1OCCO2 (configuration not stated),/,/,/,1.1,/,/,
C/C(Cl)=C\Cn1c(NCCc2ccccc2)nc2c1c(=O)n(C)c(=O)n2C,19.7,3.0,17.2,53.9*,-6.1,83.4*,
CN(C)C(CNc1ccc(C(F)(F)F)cn1)c1ccccc1 (configuration not stated),16.6,-15.8,2.3,68.0*,0.1,-3.9,MPTP abs DR=i;MPTP counter DR=>80
COc1ccccc1N1CCN(C(=O)c2noc(C)c2[N+](=O)[O-])CC1,8.8,-3.5,9.8,0.6,13.8,/,
COc1ccc(Cn2c(C)c(C)c(C#N)c2NC(=O)Nc2cccc(Cl)c2)cc1,3.0,-4.7,23.7,73.7*,-13.5,70.4*,
O=C1C=C(c2c(O)ccc3ccccc23)c2ccccc2C1=O,/,/,/,64.6*,/,49.9*,
c1ccc2c(c1)oc1c(N3CCN(Cc4ccc5c(c4)OCO5)CC3)ncnc12,/,/,/,86.1*,/,77.3*,
Cc1[nH]c(C)c(S(=O)(=O)N(Cc2ccccc2)C(C)C)c1C(=O)N1CCCC1,3.7,5.5,-6.0,0.2,0.9,/,
Cn1ncc(Br)c1NC(=O)Nc1ccc(OC(F)(F)F)cc1,1.7,-7.0,25.2,89.0*,22.4,84.6*,
C[C@@H]1CN([C@@H](C)CO)C(=O)c2cc(NC(=O)Nc3ccccc3)ccc2O[C@@H](C)CCCCO[C@H]1CN(C)C(=O)Nc1ccc(C(F)(F)F)cc1,/,/,/,-1.2,/,/,
Cc1ccccc1C(=O)NC(=S)Nc1ccccc1C(=O)O,-37.1,7.4,29.6,-0.9,18.0,/,
Cc1nc(-c2c(C(F)(F)F)noc2-c2ccc(O)cc2O)cs1,11.7,26.1,23.5,0.4,18.3,/,
COc1cccc(NC(=O)C2(C)CCCN2C(=O)C(C)C)c1OC (configuration not stated),/,/,/,-1.4,/,/,
C=CC[n+]1c(-c2ccc(OC)c(OC)c2)csc1NNC(=O)Nc1ccccc1,13.3,22.6,21.1,63.5*,19.2,31.1*,
COc1ccccc1Oc1ccc(S(=O)(=O)NCc2ccccn2)cc1,19.6,20.3,24.5,70.1*,20.6,37.8*,
SMILES,Mdm2 MdmX PPI,TIM10 inh,tim10-1 inh,MPTP block,tim23-1 inh,Rh123 counter,others
CCN(c1ccccc1)S(=O)(=O)c1cc(C(=O)NCC(c2ccc(OC)cc2)N(C)C)ccc1C (configuration not stated),/,/,/,-1.8,/,/,
CCc1cccc(NC(=O)Nc2ccc3c(c2)OCO3)c1,-17.9,9.5,9.7,59.3*,-1.8,76.2*,
O=C1c2ccc(Br)cc2C(=O)N1c1ccc(Cc2ccncc2)cc1,/,/,/,102.5*,/,92.2*,
Cn1c(=O)c2c(nc(OC3CCCC3)n2C)n(C)c1=O,/,/,/,0.7,/,/,
COC1=C(Nc2ccc(O)cc2)C(=O)c2ccccc2C1=O,-31.9,35.9,38.8,-7.9,41.9,/,
Fc1ccc(CNC(=S)Nc2ccc(Cl)cc2)cc1,10.0,22.1,10.8,65.2*,7.0,95.4*,
CCN(c1ccccc1)S(=O)(=O)c1cc(C(=O)Nc2ccc(Br)cc2)ccc1F,28.9,-1.4,-10.4,96.7*,-14.2,88.8*,
Cc1nc(SCC(=O)NCc2ccco2)c2c(C)c(C)sc2n1,10.2,7.9,15.0,-0.4,14.8,/,
CC(C)(C)OC(=O)NCCCCCc1cn(CC(=O)NCCCCCCCCCCC(=O)N2CCN(C(=O)OC(C)(C)C)CC2)nn1,-0.5,24.5,6.4,94.3*,17.3,-1.5,MPTP abs DR=1.99*;MPTP counter DR=<2.5*
CC(C)(C)OC(=O)N1CCC(C(=O)Nc2ccc(C(=O)NC3CC3)cc2)CC1,/,/,/,-1.2,/,/,
COC(=O)[C@@]12C[C@@H](CC(=O)NCc3ccc(C)o3)C(=O)N(Cc3ccc4c(c3)OCO4)C1=CCC(C)(C)C2,/,/,/,-2.6,/,/,
Cc1ccccc1OCCC(=O)Nc1ccc(F)c(Cl)c1,25.7,22.9,19.0,84.9*,37.6,85.0*,
CC1(C2CC(=O)c3c(O)ccc(O)c3C2)OCCO1 (configuration not stated),/,/,/,-1.2,/,/,
Cc1ccc(CN2CCC(CO)(CC3CCCCO3)CC2)o1 (configuration not stated),-5.2,-15.0,-16.6,-0.9,-1.2,/,
CCCCC[C@@H](C)N1C[C@@H](COCc2ccccc2)Oc2cc(N3CCC[C@@H]3COC)ccc2S1(=O)=O,/,/,/,4.3,/,/,
COc1ccc(-c2cccc(C3CC=CC4C3C(=O)N(Cc3ccccc3)C4c3ccc4ccccc4c3)c2)cc1 (configuration not stated),29.4,35.2,29.4,-0.5,31.4,/,
CCn1c2ccccc2c2cc(NC(=O)CNCC3CCCO3)ccc21 (configuration not stated),16.9,12.2,15.9,61.0*,7.6,-11.9,MPTP abs DR=i;MPTP counter DR=>80
CCOC(=O)N1CCN(c2ncnc3c2[nH]c2ccc(F)cc23)CC1,5.0,14.0,17.1,98.4*,5.7,84.3*,
S=C(NCc1ccc(Cl)cc1)Nc1ccncc1,8.5,7.4,2.3,98.3*,-33.8,102.9*,
O=C(Nc1ccc(Cl)cc1)Nc1cc([N+](=O)[O-])ccc1F,48.5,13.2,15.5,93.0*,13.6,93.0*,
O=[N+]([O-])c1ccc(Sc2ccncn2)c([N+](=O)[O-])c1,/,/,/,-1.4,/,/,
COc1cc(-c2cnc3c(NC=O)cc(-c4ccsc4)cn23)cc(OC)c1OC,/,/,/,-0.8,/,/,
COc1cccc(C(O)c2nc(-c3cccc(C(F)(F)F)c3)cs2)c1 (configuration not stated),/,/,/,1.6,/,/,
Cc1ccc(NC(=O)Nc2ccccc2)cc1[N+](=O)[O-],-28.4,8.9,8.3,77.2*,-0.1,100.7*,
